Measurements taken from PubChem BioAssay AID1063 (University of Pittsburgh Molecular Library Screening Center, 2008).
Hit rate of the full screen: of about 200,000 compounds, about 18,000 (9%) were called active. Cut-off read from the data, not from the text of the source: active = inhibition above about 50%; inactive = the rest. Many of the other results were omitted from the sample, so actives are more common in it than they were.

Assay: antileishmanial activity against promastigotes – primary screen (AID 1063);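 note: promastigotes grown with compound for 44 hours at 28 °C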
Details: Leishmania major promastigotes, resazurin fluorescence viability; at 10 µM; hits give high values

**Q.** With `O=C(CSc1ccccc1)Nc1cc(Cl)ccc1Oc1ccccc1` as the compound, how does the inhibition read?
**A.** 14.8% (inactive)

**Q.** For `O=C(NN1C(=O)C2C3C=CC(O3)C2C1=O)c1ccccc1` (stereo unspecified), which inhibition is on record?
**A.** -9.99% (inactive)

**Q.** With `CCCCN(C(=O)/C=C/c1ccco1)c1c(N)n(CC(C)C)c(=O)[nH]c1=O` as the compound, how does the inhibition read?
**A.** -4.4% (inactive)

**Q.** Which inhibition does the source give for `O=C(Cn1cc(-c2nnnn2-c2ccc(Cl)cc2)c(=O)c2ccccc21)c1ccccc1` here?
**A.** -4.69% (inactive)

**Q.** Which inhibition does the source give for `CCNC(=O)CC1C(=O)N(c2ccc(F)cc2)C(=O)N1Cc1cccs1` (stereo unspecified) here?
**A.** -6.2% (inactive)

**Q.** Which inhibition does the source give for `COc1ccccc1N1CCN(CC(=O)NCCc2ccc(S(N)(=O)=O)cc2)CC1` here?
**A.** -5.9% (inactive)

**Q.** For `COc1cc(/C=N\NC(=O)c2nonc2N)c(OC)cc1Br`, which inhibition is on record?
**A.** -4.69% (inactive)

**Q.** Which inhibition does the source give for `CCn1nccc1C(=O)Nc1ccc(S(=O)(=O)NC23CC4CC(CC(C4)C2)C3)cc1` here?
**A.** 47.6% (inactive)

**Q.** Which inhibition does the source give for `Fc1cccc(CSc2nnc3ccc(-c4ccncc4)nn23)c1` here?
**A.** 10.7% (inactive)

**Q.** With `O=C(CNC(=O)c1cc2c(s1)CCC2)Nc1ccccc1Br` as the compound, how does the inhibition read?
**A.** -6.67% (inactive)

**Q.** Which inhibition does the source give for `COc1ccc(-n2c(C)nc3c(cnn3-c3ccccc3)c2=O)cc1` here?
**A.** -7.18% (inactive)

**Q.** Which inhibition does the source give for `COc1ccc(NC(=S)NCC2CCN(c3ccc(OC)cc3)C2)cc1` (stereo unspecified) here?
**A.** 74.9% (active)

**Q.** For `O=C(COC(=O)c1ccccc1)Nc1cccc(S(=O)(=O)N2CCOCC2)c1`, which inhibition is on record?
**A.** -3.29% (inactive)

**Q.** For `COc1cccc(-n2c(SCC(=O)NC3CCCCC3)nc3n[nH]c(C)c3c2=N)c1`, which inhibition is on record?
**A.** 20.6% (inactive)

**Q.** With `COc1cccc(NC(=O)CS(=O)(=O)c2cn(CC(=O)N3CCOCC3)c3ccccc23)c1` as the compound, how does the inhibition read?
**A.** -7.03% (inactive)

**Q.** With `CC(Nc1ccccc1)c1cccnc1` (stereo unspecified) as the compound, how does the inhibition read?
**A.** 12.1% (inactive)

**Q.** Which inhibition does the source give for `C=C1c2cc(CC)ccc2NC(=O)N1c1ccc(C)cc1` here?
**A.** 12.2% (inactive)

**Q.** Which inhibition does the source give for `CCc1cc(CNC(=O)CC2C(=O)NCCN2CC2CCCCC2)on1` (stereo unspecified) here?
**A.** -6.55% (inactive)

**Q.** Which inhibition does the source give for `CC1=C/C(=N\OS(=O)(=O)c2ccccc2)C=CC1=O` here?
**A.** 100% (active)

**Q.** Which inhibition does the source give for `COc1ccc(-c2onc(C)c2-c2ccc3c(c2)OCCO3)c(O)c1` here?
**A.** 72.5% (active)

**Q.** Which inhibition does the source give for `COc1ccc(NC(=S)Nc2ccc(S(N)(=O)=O)cc2)c(C)c1` here?
**A.** 5.95% (inactive)

**Q.** With `COc1ccc(Nc2cc(C)nc(-n3nc(C)cc3C)n2)cc1` as the compound, how does the inhibition read?
**A.** 28.9% (inactive)

**Q.** With `Cc1ccc(CC(=O)Nc2cccc(C#N)c2)cc1` as the compound, how does the inhibition read?
**A.** -0.29% (inactive)

**Q.** With `O=C(Cc1ccccc1)NNC(=O)C1CCN(c2ncccn2)CC1` as the compound, how does the inhibition read?
**A.** -9.12% (inactive)

**Q.** Which inhibition does the source give for `CCC(=O)Nc1cc(C(F)(F)F)ccc1N1CCCC1` here?
**A.** -2.29% (inactive)

**Q.** Which inhibition does the source give for `N#C/C=C(/c1ccc(F)cc1)N1CCOCC1` here?
**A.** 1.16% (inactive)

**Q.** With `CN(C)c1ccc(/C=N/Nc2cc(N3CCOCC3)nc(N3CCOCC3)n2)cc1` as the compound, how does the inhibition read?
**A.** -7.95% (inactive)

**Q.** Which inhibition does the source give for `COc1ccc(C(=O)CSc2nnc(NC(=O)C3CC(=O)N(c4cccc(OC)c4)C3)s2)cc1` (stereo unspecified) here?
**A.** 56.9% (active)

**Q.** With `COCCN(C(=O)C(C)C)c1nnc(-c2ccc(C(C)(C)C)cc2)s1` as the compound, how does the inhibition read?
**A.** 8.79% (inactive)

**Q.** For `Cc1nc(N2CCC(C)CC2)c2c(C)c(C(=O)Nc3cc(F)ccc3C)sc2n1`, which inhibition is on record?
**A.** 72.2% (active)

**Q.** Which inhibition does the source give for `Cc1ccc(C(=O)Nc2sc(Cc3ccc4c(c3)OCO4)c(C)c2C(N)=O)cc1` here?
**A.** -6.82% (inactive)

**Q.** Which inhibition does the source give for `Cn1cc(-c2ccccc2)cc(C#N)c1=O` here?
**A.** -20% (inactive)

**Q.** With `O=[N+]([O-])c1cccc(C2=NCCS2)c1` as the compound, how does the inhibition read?
**A.** -6.13% (inactive)

**Q.** Which inhibition does the source give for `CC(C)OC(=O)CN1C(=O)C(=O)c2ccccc21` here?
**A.** 88% (active)

**Q.** Which inhibition does the source give for `COc1ccccc1N1CCN(C(=O)CN(Cc2ccc(Cl)cc2)S(C)(=O)=O)CC1` here?
**A.** -0.49% (inactive)

**Q.** Which inhibition does the source give for `C/C(=N\NC(=S)NCc1ccccc1)C1CCCCC1` here?
**A.** 89.9% (active)

**Q.** Which inhibition does the source give for `Cc1ccc2c(c1)C(O)(CC(=O)c1cccc(-n3cccc3)c1)C(=O)N2` (stereo unspecified) here?
**A.** 0.06% (inactive)

**Q.** For `O=C1CSC(c2cccc(F)c2)N1c1ccccc1F` (stereo unspecified), which inhibition is on record?
**A.** 1.64% (inactive)

**Q.** With `CCOC(=O)c1cccc(NC(=O)CN(c2ccc(C)cc2)S(=O)(=O)c2c(C)noc2C)c1` as the compound, how does the inhibition read?
**A.** 22.7% (inactive)

**Q.** Which inhibition does the source give for `COc1ccc(N2C(=O)C(Cc3ccccc3)NC2=S)cc1` (stereo unspecified) here?
**A.** -0.72% (inactive)

**Q.** Which inhibition does the source give for `COC(=O)c1ccccc1NS(=O)(=O)c1ccc2[nH]c(=O)[nH]c2c1` here?
**A.** 86.2% (active)

**Q.** With `CCN(CC)CCNCc1ccc(OCc2ccc(Cl)nc2)c(OC)c1` as the compound, how does the inhibition read?
**A.** -3.17% (inactive)

**Q.** With `COc1ccc(C(=O)Nc2cccc(S(C)(=O)=O)c2)cc1` as the compound, how does the inhibition read?
**A.** -0.33% (inactive)

**Q.** For `COc1ccc(C(=O)NNC(=O)c2cc(C)[nH]n2)cc1`, which inhibition is on record?
**A.** -2.25% (inactive)

**Q.** For `CCCCc1nnc(NC(=O)CSc2nc(N)cc(=O)[nH]2)s1`, which inhibition is on record?
**A.** 1.7% (inactive)

**Q.** With `CC(=O)Nc1ccc(S(=O)(=O)Oc2ccc(/C=N/N=C3/NC(=O)C(CC(=O)O)S3)cc2)cc1` (stereo unspecified) as the compound, how does the inhibition read?
**A.** -13.1% (inactive)

**Q.** Which inhibition does the source give for `COc1cccc(OCC(O)CN2CCN(CCO)CC2)c1` (stereo unspecified) here?
**A.** -0.73% (inactive)

**Q.** With `OC(COCCC12CC3CC(CC(C3)C1)C2)CN1CCCCC1` (stereo unspecified) as the compound, how does the inhibition read?
**A.** 92.4% (active)

**Q.** With `Cc1cc(=O)n2[nH]c(-c3sccc3-n3c(C)ccc3C)cc2n1` as the compound, how does the inhibition read?
**A.** -1.8% (inactive)

**Q.** For `CCOCCCNC(=S)N1CCC(NC(=O)C2CCCCC2)CC1`, which inhibition is on record?
**A.** -5.68% (inactive)

**Q.** Which inhibition does the source give for `Cn1cc(CN2CCCC(CO)C2)c(-c2ccc(Oc3ccccc3)cc2)n1` (stereo unspecified) here?
**A.** 88.6% (active)

**Q.** Which inhibition does the source give for `COc1cccc2sc(NNC(=O)c3nc4ccccc4s3)nc12` here?
**A.** 48.5% (inactive)

**Q.** Which inhibition does the source give for `Cc1cccc(-n2c(N)c(C(=O)N3CCN(C)CC3)sc2=S)c1` here?
**A.** 9.91% (inactive)

**Q.** With `COc1cc2c(cc1OC)CC1(CCCCC1)N=C2` as the compound, how does the inhibition read?
**A.** 6% (inactive)

**Q.** Which inhibition does the source give for `O=C(Nc1nnc(C2CC2)s1)c1ccccn1` here?
**A.** 84.9% (active)

**Q.** Which inhibition does the source give for `COc1ccc(C2(CNC(=O)Cc3ccc(OC)c(OC)c3)CCCC2)cc1` here?
**A.** 0.15% (inactive)

**Q.** Which inhibition does the source give for `O=C(NCc1ccncc1)NC12CC3CC(CC(C3)C1)C2` here?
**A.** 1.04% (inactive)

**Q.** Which inhibition does the source give for `COc1ccccc1-c1cc(C(=O)NCCCn2ccnc2)no1` here?
**A.** 6.26% (inactive)

**Q.** With `O=C(c1cccc(F)c1)N1CCN(c2ccc([N+](=O)[O-])c(N3CCCCC3)c2)CC1` as the compound, how does the inhibition read?
**A.** 4.09% (inactive)

**Q.** For `O=C(NNC(=O)c1cc2c(s1)CCCC2)c1ccccc1`, which inhibition is on record?
**A.** 78.1% (active)

**Q.** With `Nc1nc(SCC(=O)NNc2c(Cl)cc(Cl)cc2Cl)n[nH]1` as the compound, how does the inhibition read?
**A.** -7.01% (inactive)
